About 8,600 (12%) of roughly 69,000 compounds showed an effect of 50% or more. This is one part of a sample in which strong results are shown more often than they occur.
Tested on: Plasmodium berghei
Assay: Screen against P. berghei liver stage (PbLuc), transformed with Luciferase, at 10uM
Format: functional, HepG2
Settings: tested at 10 uM

Compound	INHIBITION [%]
CCc1nn(-c2cc(Oc3cc(C)ccc3C)nc(C)n2)c(N)c1C#N	64.9
O=C1O[C@@H]2CN(c3ccc(Cl)cn3)C[C@@H]2N1CCc1ccc(F)cc1	-2.04
CC(C)(C)c1nc(CNC2CCN(S(C)(=O)=O)CC2)cs1	20.6
Cc1csc(CNCC(C)c2nc3ccccc3o2)n1 (stereo unspecified)	48.3
N#CCCN(CC1CCCO1)C(=O)c1ccc2nonc2c1 (stereo unspecified)	2.59
Cc1ncc(C)c(N2CCC(Cc3ccc(Cl)cc3)(C(=O)O)CC2)n1	12.7
CC1CCC(O)(CSc2nnnn2C)CC1 (stereo unspecified)	4.52
Cc1cnn(CC2CCCN2CCCS(=O)(=O)N(C)C)c1 (stereo unspecified)	2.97
Cc1noc(C)c1CNCC1COCc2c(-c3ccsc3)nnn2C1 (stereo unspecified)	-57.1
CCN(CC1CCCO1)C(=O)NCCNC(=O)c1ccccc1F (stereo unspecified)	34.5
CC(=O)N1CCC1c1cc(N2CCNC(=O)C2)nc(C)n1 (stereo unspecified)	12.84
O=C(c1coc(COc2cccc(F)c2)n1)N1CC[C@H](O)[C@@H](O)C1	6.8
Cc1ccc(N2CCc3ncnc(C4CC4)c3CC2)nn1	58.4
O=C(Cc1c[nH]c(=O)[nH]c1=O)N1CCCCC1CCc1cccc(O)c1 (stereo unspecified)	57.6
O=C(NCC1CCOC1)N1CCN(Cc2ccc3c(c2)OCO3)CC1 (stereo unspecified)	33.3
CCN1CC(=O)c2sc(NC(C)C)nc2C1	23.4
O=C(Cn1ccc(C(=O)O)n1)Nc1c(Cl)cccc1Cl	19.09
CCc1nc(C2CCCN2C(=O)c2ccc3c(c2)nnn3C)no1 (stereo unspecified)	62.6
Cc1occc1C(=O)N1C[C@@H]2OCCN(CCN3CCCC3)[C@@H]2C1	66
Cc1cc(-c2ccc(=O)n(C3CCN(S(C)(=O)=O)CC3)n2)c(C)o1	-8.58
CN1CCN(CC2CC2)C(=O)c2cnc(N3CCOCC3)nc21	26.3
CS(=O)(=O)NCCCNC(=O)c1cccc(-n2cccc2)c1	13.4
CN(C)CCOCC1CN(Cc2cccs2)Cc2ccnn2C1 (stereo unspecified)	33.4
COCC1CC2(CCN(c3ccccn3)CC2)CN1C(C)C (stereo unspecified)	64.7

Compound	INHIBITION [%]
OCCN1CCN(Cc2cc(Cl)cc3cccnc23)CC1	42.7
CC(C)NC(=O)[C@H]1C[C@H]2CN(C(=O)NCCc3ccccc3)C[C@@H]1O2	5.67
Cc1ccc(C)c(-n2ncc(NC(=O)NC3(C)CCOC3)c2C)c1 (stereo unspecified)	33.2
CN(Cc1cc2n(n1)CCNC2)Cc1noc(C2CCC2)n1	51
OCCN1CCN(Cc2cnc3c(-c4ccccc4)cnn3c2)CC1	44.8
Cn1cccc1C(=O)N1CCC2(CCCN2c2ncccn2)CC1	-2.41
COCCCNC(=O)c1cn(C(C)C)cc2c(=O)[nH]nc1-2	14.9
COCCN1C(=O)CCC12CCC(NCc1ccc(OC)cc1)CC2 (stereo unspecified)	15.3
COc1cc(CNC(C)c2ccc(F)c(F)c2)cc2c1OCCO2 (stereo unspecified)	66.7
Cn1cccc1C(=O)N1CCC2(CCN(C(=O)c3cccnc3)C2)CC1	37.6
Cc1nn(C)c(N(C)C)c1CNCc1ccc(OCC(N)=O)cc1	3.45
O=C(CCCNc1ncccn1)N1CCCC(n2ccnc2)C1 (stereo unspecified)	-17.6
O=C1N(Cc2cccnc2)CCC12CCCN(c1ncccn1)C2 (stereo unspecified)	87.2
CCc1nnc(Nc2cccc(C3CCN(CC4CC4)CC3)n2)s1	14.7
CCn1cc(NC(=O)NCC(C)O)cn1 (stereo unspecified)	13.1
CN(C)CCO[C@H]1CN(Cc2cccc(C#N)c2)[C@@H]2COC[C@H]12	-46.9
CNc1cnc(CC2COCCN(Cc3ccccc3)C2)cn1 (stereo unspecified)	9.05
Cc1cc(C)n(CC2CCCN2C(=O)c2cnc3n[nH]c(C)c3c2)n1 (stereo unspecified)	13.6
Cc1nn(CC(=O)N2CCN(Cc3cn(C)nc3C)CC2)cc1Br	51
c1cnn(-c2ccc(CN3CCCC(Cn4cncn4)C3)cc2)c1 (stereo unspecified)	13.3
O=C(NCCc1nnc[nH]1)Nc1cccc(SC(F)F)c1	51.7
CC(C)OCc1nn(C)c2c1CCN(CC1CC1)C2	32.5
Cc1nnc(C2Cc3ccccc3CN2Cc2c(C)noc2C)o1 (stereo unspecified)	19.5
O=C(O)c1ccnc(-c2ccnc(N3CCC(F)(F)CC3)n2)c1	30.3

Compound	INHIBITION [%]
Cc1nc(CNc2ccccc2CCC(F)(F)F)cs1	-13.6
CN1CCCC(c2nccnc2-c2cccc(C(F)(F)F)c2)C1 (stereo unspecified)	19.64
CCN(CC)C(=O)CCNC(=O)N(C)Cc1ccc(SC)c(OC)c1	8.97
Cc1ncsc1CN1C[C@@H]2CCCO[C@@H]2[C@H](N(C)C(C)C)C1	50.7
CC(=O)N1CCC2(CCCN(C(=O)c3ccc(Cl)c(C(F)(F)F)c3)C2)C1 (stereo unspecified)	28.7
Cc1ccc(CN2CCCC3(CCN(S(C)(=O)=O)C3)C2)o1 (stereo unspecified)	22.7
CN(C)C(=O)COCC1CN(Cc2ccco2)Cc2ncn(C)c21 (stereo unspecified)	39.5
CC(C)(C)c1ccc(C2(C(=O)NCCS(N)(=O)=O)CC2)cc1	68.5
COc1cc(F)ccc1NC(=O)NCCNC(=O)OC(C)(C)C	19.1
CC(=O)N1CC[C@@]2(O)CCCC[C@H]2[C@@H]1c1ccccc1	45
COCc1cccc(C(=O)N2C[C@@H]3CC[C@H]2CN(Cc2cscn2)C3)n1	-38.6
Cc1nn(C)c(C)c1CC(=O)NCc1cccnc1N1CCOCC1	1.48
CC(C)CCNC(=O)CNC(=O)N1CCc2c([nH]c3ccc(Cl)cc23)C1	-2.13
CO[C@@H]1CCN(Cc2ccccn2)[C@@H]2CN(Cc3ccco3)C[C@@H]21	20.9
COc1ncc(-c2cc(NC3CCCC3)nc3[nH]ccc23)c(OC)n1	66.7
Cc1nc(CN2CCCC(NCc3cccc4ccccc34)C2)no1 (stereo unspecified)	-18.8
Cc1ccc(CCNC(=O)N2CCC(Cc3cnn(C)c3)C2)cn1 (stereo unspecified)	-3.58
Cn1ccnc1CN1CCCN(C(=O)c2ccc3[nH]cnc3c2)CC1	21
Cc1cc(C(=O)NC(C)CC(=O)c2ccco2)[nH]n1 (stereo unspecified)	37.9
CC(C)COC[C@@H]1CC[C@H]2[C@H](CCN2C(=O)c2ccncc2F)O1	13.5
CSC1(CNC(=O)NC(C)c2ccc(F)cc2)CCOCC1 (stereo unspecified)	16.5
Cc1c(C2CCCN(C(=O)Cc3ccccn3)C2)n2c(nc1=O)CCC2 (stereo unspecified)	34.1
Cn1cnc2c(N3CCCC3)nc(C3CCN(CC4CC4)CC3)cc21	-14.4
